Only some compounds are listed: those with a hit (about 7.1% of all), similar ones and a draw of the others.
Cav32 inh = inhibitors of human Cav3.2 T-type calcium channel; O95180; Cav3.2-expressing cells, Fluo-4 calcium fluorescence FDSS; hits give low values; B-score at 10 µM; 100,000 compounds, 4% hits;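 active = single-dose well whose peak fluorescence ratio is a statistical outlier from its plate by either plate-standardised score or position-corrected B-score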
M1 antagonist = antagonists of rat M1 muscarinic receptor. CHO-M1 cells, Fluo-4 calcium, ACh EC80 antagonist mode; hits give low values. 64,000 compounds, 3.4% hits. AID 628. B-score at 10 µM. P08482;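 active = calcium fluorescence response, raw or row-and-column corrected B-score, differing from the plate sample mean either way at a set confidence level, mostly lower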
Pyk2 oligo antag = antagonists of human Pyk2 oligomerization; 99,000 compounds, 0.83% hits; Q14289; z-score (the deposit names both 25 µM and 10 µM); Q293 cells, Pyk2 FERM NanoBiT luminescence; hits give low values;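 active = Z-score of -3 or lower, scaled per plate to the spread of control and sample wells; inactive = z-score above -3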;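 note: negative z-score means lost luminescence so less FERM oligomerization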
Target sequence (Q14289 whole entry, looked up): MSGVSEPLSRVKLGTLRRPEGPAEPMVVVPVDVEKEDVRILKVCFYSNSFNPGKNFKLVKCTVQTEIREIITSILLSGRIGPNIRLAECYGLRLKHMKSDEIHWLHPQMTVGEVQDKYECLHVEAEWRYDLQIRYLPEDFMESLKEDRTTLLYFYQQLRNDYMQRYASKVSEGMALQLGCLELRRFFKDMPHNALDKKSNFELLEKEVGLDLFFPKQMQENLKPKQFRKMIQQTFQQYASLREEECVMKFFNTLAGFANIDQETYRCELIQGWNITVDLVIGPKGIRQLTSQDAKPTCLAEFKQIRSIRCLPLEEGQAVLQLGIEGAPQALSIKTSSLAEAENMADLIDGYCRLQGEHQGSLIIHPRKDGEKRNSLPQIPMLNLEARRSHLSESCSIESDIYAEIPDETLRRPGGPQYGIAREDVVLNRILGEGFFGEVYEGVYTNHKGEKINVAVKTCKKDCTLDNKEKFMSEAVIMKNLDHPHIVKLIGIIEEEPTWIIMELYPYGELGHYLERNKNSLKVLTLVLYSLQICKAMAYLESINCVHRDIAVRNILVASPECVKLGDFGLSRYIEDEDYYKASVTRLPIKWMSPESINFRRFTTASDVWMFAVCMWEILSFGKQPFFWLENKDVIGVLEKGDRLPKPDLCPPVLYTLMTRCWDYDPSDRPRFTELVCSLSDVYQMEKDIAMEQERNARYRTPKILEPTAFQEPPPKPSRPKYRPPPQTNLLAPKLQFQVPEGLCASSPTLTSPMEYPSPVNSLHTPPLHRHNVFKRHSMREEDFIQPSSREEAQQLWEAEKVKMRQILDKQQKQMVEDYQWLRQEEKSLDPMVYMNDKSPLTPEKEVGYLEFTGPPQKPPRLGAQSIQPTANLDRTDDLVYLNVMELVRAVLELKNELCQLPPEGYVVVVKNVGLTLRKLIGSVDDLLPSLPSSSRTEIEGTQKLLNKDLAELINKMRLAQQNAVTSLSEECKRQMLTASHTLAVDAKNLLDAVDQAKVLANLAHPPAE
M1 ag = activates the M1 muscarinic receptor; 64,000 compounds, 3% hits; B-score at 10 µM; CHO-M1 cells, Fluo-4 calcium fluorescence, agonist mode; hits give high values;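 active = fluorescence rise, raw or as B-score row- and column-corrected plate score, outside the 99.7% band of its plate's samples, either direction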
Active calls of the source: *; x = not tested or not shown.

SMILES	Cav32 inh	M1 antagonist	Pyk2 oligo antag	M1 ag
Cc1ccc(S(=O)(=O)N2CCSC2)cc1C	0.49	x	0.37	x
CCN(CC)S(=O)(=O)c1cccc(NC(=O)Nc2cccc(C(F)(F)F)c2)c1	-5.8*	x	-2.5	x
NC(=O)CNC(=O)[C@@H]1CC2(CC(c3ccc(Cl)cc3)=NO2)CN1C(=O)c1ccc(Br)cc1 (some centres undefined)	0.5	x	x	x
COc1ccc(S(=O)(=O)N2CCN(CC(=O)Nc3ccc(F)c(F)c3)CC2)cc1	-4.9*	-0.086	1.6	-0.3
CC1=NN(/C(=N\c2nnc(C)s2)Nc2ccc(C(C)(C)C)cc2)[C@H](c2ccc(C)cc2)S1	-5.6*	x	-0.61	x
COc1ccc(C2C(C#N)=C(N)Oc3cc4c(cc32)OCO4)cc1 (centres undefined)	-4*	0.044	-1.2	-0.39
CC1(C)c2[nH]c3ccccc3c2C[C@@H]2C(=O)N(c3ccc(F)cc3F)C(=O)N21	0.054	x	x	x
Cc1noc(C)c1S(=O)(=O)N(CC(=O)N1CCCC1)c1ccc(C(C)C)cc1	-1.3	-1.1	x	-0.6
COc1ccc(NC(=O)[C@@H](NC(=O)c2ccccc2)C(C)C)cc1S(=O)(=O)N1CCCCC1	x	x	-0.52	x
CC[C@H]1CC2CN3CCc4c([nH]c5c([C@H]6C[C@H]7[C@H](CC)CN(C)[C@@H](Cc8c6[nH]c6ccccc86)[C@H]7C(=O)OC)c(OC)ccc45)C(C(=O)OC)(C2)C13	-3.8*	x	x	x
Cc1ccc2[nH]c(=O)c(CN(CCO)Cc3nnnn3CCc3ccccc3)cc2c1	0.48	-0.036	0.86	0.52
CC(C)c1nc(N2CCOCC2)c(C#N)c2c1CCCC2	-5*	-0.039	-0.43	-1
CC(=O)Nc1ccc(S(=O)(=O)Nc2c(C)nn(-c3ccccc3)c2C)cc1	0.67	x	0.69	x
COc1cc(C(=O)Nc2ccc(S(=O)(=O)N3CCc4ccccc43)cc2)cc(OC)c1OC	-5.3*	x	-2.9	x
CCOc1cc(C2C(C(=O)OC)=C(C)N=C3SC(C)C(=O)N32)ccc1OC(C)=O (centres undefined)	-2.6	-0.49	-0.34	-0.073
COc1ccc(NC(=O)c2oc3ccccc3c2NC(=O)c2ccco2)cc1	-1.7	0.71	-3*	-0.72
Cc1noc(C)c1S(=O)(=O)N(C)CC(=O)NCc1ccccc1	0.48	-0.68	1.2	0.41
Cc1cccc(NC(=O)C2CCN(S(=O)(=O)c3cccc4nsnc34)CC2)n1	0.022	-1.7	0.14	0.43
CC(C)c1nc2oc3c(NCc4ccccn4)ncnc3c2c2c1COC(C)(C)C2	x	0.42	x	4.6*
Cc1cc2nc(NC3=NCN(Cc4cccnc4)CN3)nc(C)c2cc1C	x	-3.2*	x	0.54
O=C(CSc1nnc(-c2ccncc2)n1Cc1ccco1)OC1CCCCC1	-0.071	0.14	0.05	-1.4
Cc1cc(C)nc(SCc2nc(N)nc(-c3ccccc3O)n2)n1	-1.2	0.43	-1.4	-1.2
COc1cc(C(=O)NC2CC3CCCC(C2)N3CC(=O)Nc2ccccc2)cc(OC)c1OC (centres undefined)	4.4*	-0.49	-0.18	-0.038
Cc1ccc(CCNC(=O)c2nnn(-c3cc(C)cc(C)c3)c2N)cc1	-0.65	1.2	-0.37	0.033
CN(CCO)c1ncnc2nc[nH]c12	-0.46	0.72*	x	0.82
SMILES	Cav32 inh	M1 antagonist	Pyk2 oligo antag	M1 ag
COc1ccccc1NC(=O)N1CCc2[nH]c3ccc(Cl)cc3c2C1	-5.1*	0.0037	-0.56	-0.089
CCOC(=O)C1=C(C)N(CC(C)C)C(=O)/C1=C\c1ccc(OCC(=O)Nc2ccccc2)cc1	-5.5*	x	-0.14	x
Nn1c(SCC(=O)NCCC2=CCCCC2)nnc1C(F)(F)F	0.28	x	0.7	x
CCN1C(=O)CC2(C[N+]3(C)CCC2CC3)C1=O (centres undefined)	x	x	0.27	x
O=C(CSc1nnc(-c2ccc(Cl)cc2)n1Cc1ccco1)Nc1ccc2c(c1)OCCO2	-4	-0.021	0.04	-0.0076
Cc1ccc(-c2noc(CSc3nnc(Cc4ccccc4)n3-c3ccc(Cl)cc3)n2)cc1	-5.4*	x	-0.19	x
Cc1ccc(-n2c(Cc3ccccc3)nnc2SCC(=O)NNC(=O)Cc2ccccc2)cc1	-5.7*	x	0.67	x
COc1ccc(C(=O)OCCNC(=O)c2ccncc2)cc1OC	x	x	1.4	x
CC1CCN(c2cc(N)c(Cl)cc2[N+](=O)[O-])CC1	-3.2	x	-0.51	x
CN1CCN(C(=S)Nc2cc([N+](=O)[O-])ccc2Cl)CC1	x	x	0.16	x
O=C1CN(C(=O)COC(=O)CCSc2ccccc2Cl)c2ccccc2N1	0.78	x	1.3	x
COc1cccc(C(=O)CN(C(=O)c2ccc(Cl)c(Cl)c2)N2C(=O)C3CCCCC3C2=O)c1 (centres undefined)	-0.75	x	-0.46	x
O=C(NCCCN1CCN(c2cccc(Cl)c2)CC1)C1(S(=O)(=O)c2ccc(Cl)cc2)CC1	-6.9*	x	0.73	x
COc1ccc(C2NC(=O)NC(c3ccccc3)=C2c2nc3ccccc3s2)cc1 (centres undefined)	-5.8*	x	-2.9	x
Cc1ccc(S(=O)(=O)N2CCN(C(=O)CCC(=O)N3CCc4ccccc43)CC2)cc1	1.4	-3.3*	0.51	1.1
Cn1c(Cn2nnc(-c3ccccc3)n2)nnc1SCc1ccccc1Cl	-2.5	x	-0.72	x
Cc1ccnc(N2CCC(C(=O)NNC(=O)c3ccccc3C)CC2)n1	0.89	x	0.25	x
Cn1c(NCCc2ccccc2)cc(=O)n(C)c1=O	0.14	0.076	-0.88	-0.28
CCc1nnc(NC(=O)CSc2nnc(Cc3ccccc3)n2-c2ccccc2)s1	-4.5*	0.17	-0.94	-1
CN(CC(=O)N1CCc2ccccc21)S(=O)(=O)c1ccc(Br)s1	-2.5	0	0.24	-0.89
CC(Oc1ccccc1)c1ccnn1S(=O)(=O)c1ccccc1 (centres undefined)	-6.4*	x	-0.71	x
Nc1cc(-c2cccc(Br)c2)nn1Cc1ccccc1	x	x	0.12	x
O=C(NCCc1csc(-c2ccc(C(F)(F)F)cc2)n1)c1cccs1	-6.1*	x	x	x
COc1cc(NC(=O)C2=C(N3CCOCC3)/C(=C\c3ccc(Cl)cc3Cl)CC2)cc(OC)c1OC	x	x	-0.48	x
Cc1ccccc1Cn1nc(C)c(NC(=O)c2noc3c2CC(C(C)(C)C)CC3)c1C (centres undefined)	-4.7*	1.9	-2.4	1.4
SMILES	Cav32 inh	M1 antagonist	Pyk2 oligo antag	M1 ag
C=CCn1c(SCC(=O)NC2CCCCC2)nnc1-c1sc(N)nc1C	0.85	0.016	-0.45	0.5
O=C(O)c1cc(C(F)(F)F)nc2c(C(F)(F)F)cccc12	-0.14	x	x	x
O=C(Nc1cccc(C(F)(F)F)c1)c1ccc2nc(-c3ccco3)c(-c3ccco3)nc2c1	-4.8*	x	-0.35	x
Cc1ccc(C(=O)Nc2nc(=O)n(C(=O)c3ccccc3C)s2)cc1	-7.4*	x	0.1	x
Cc1ccc(S(=O)(=O)Nc2nc3ccccc3nc2N2CCN(c3ccccc3F)CC2)cc1	-3.6*	x	-0.17	x
COc1cnc(SCc2c(Cl)cccc2Cl)nc1Cl	-0.99	x	1.3	x
Cc1ccc(C(C(=O)NCc2ccco2)N(CCc2ccccc2)C(=O)Cn2nnc3ccccc32)o1 (centres undefined)	-5.6*	0.41	-0.59	0.5
O=C(c1nnc(Cc2ccc(Cl)cc2)o1)N1CCc2ccccc2C1	-5.7*	-0.79	x	-0.14
CC(C)(C)c1ccc(CN2C3=NCCCN3c3ccccc32)cc1	-6.3*	x	0.05	x
CCOc1ccc(N2CC(C(=O)Nc3ccccc3OC)CC2=O)cc1 (centres undefined)	-5.1*	0.2	x	-0.14
O=S(=O)(c1ccc2c(c1)OCCO2)N1CCC(c2nc3ccccc3s2)CC1	-0.009	0.54	-3.1*	-0.16

Screens: PubChem, several laboratories
